Source: PubChem BioAssay (Tox21)
Results filed as inconclusive are left out. A structure can be active in one record and inactive in another. The source made the active and inactive calls. Unless noted, the call rests on the fitted dose curve; in most records, active means well fitted curve in the direction sought with a large enough effect in the repeat runs; inconclusive means weak or mixed curves; inactive means no such curve, though single readings can be large; an effect the other way counts as inactive or inconclusive.

Experiments:
[1] = A CellTox Green Cytotoxicity Assay to monitor cytotoxicity in HepG2 cells - 8 hour (AID 1224890); further: nearly all actives have a fitted effect of over 45% in size
Procedure, shortened: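 Using 1536-well format, dye-containing HepG2 suspension was seeded, allowed 5 h at 37 C/5% CO2, dosed by pintool with compounds, positive and negative controls, and imaged for fluorescence across 40 h.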

[2] = qHTS assay to identify small molecule antagonists of the estrogen receptor alpha (ER-alpha) signaling pathway using the BG1 cell line in the presence of 0.1 nM 17-beta-estradiol - cell viability counter screen (AID 1259241); further: nearly all actives have a fitted effect of over 40% in size
Procedure, shortened: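 Live-cell protease activity (CellTiter-Fluor fluorescence, 30 min) was read in the same wells after VM7Luc4E2 cells had been exposed to compounds with 0.1 nM 17beta-estradiol for 22 hr at 37C.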

[3] = qHTS assay to identify small molecule antagonists of the androgen receptor (AR) signaling pathway using the MDA cell line in the presence of 0.5 nM R1881 - cell viability counter screen (AID 1259242); further: nearly all actives have a fitted effect of over 45% in size
Procedure, shortened: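 Viability of MDA-kb2 cells was multiplexed with the luciferase AR readout; after 16 hr with compounds and R1881 at 0.5 nM final, CellTiter-Fluor fluorescence was recorded.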

[4] = target: Estrogen receptor (Homo sapiens) (UniProt P03372); experiment: qHTS assay to identify small molecule antagonists of the estrogen receptor alpha (ER-alpha) signaling pathway using the BG1 cell line in the presence of 0.1 nM 17-beta-estradiol (AID 1259244); further: nearly all actives have a fitted effect of over 50% in size
Sequence of Estrogen receptor (Homo sapiens) (P03372 whole entry, looked up): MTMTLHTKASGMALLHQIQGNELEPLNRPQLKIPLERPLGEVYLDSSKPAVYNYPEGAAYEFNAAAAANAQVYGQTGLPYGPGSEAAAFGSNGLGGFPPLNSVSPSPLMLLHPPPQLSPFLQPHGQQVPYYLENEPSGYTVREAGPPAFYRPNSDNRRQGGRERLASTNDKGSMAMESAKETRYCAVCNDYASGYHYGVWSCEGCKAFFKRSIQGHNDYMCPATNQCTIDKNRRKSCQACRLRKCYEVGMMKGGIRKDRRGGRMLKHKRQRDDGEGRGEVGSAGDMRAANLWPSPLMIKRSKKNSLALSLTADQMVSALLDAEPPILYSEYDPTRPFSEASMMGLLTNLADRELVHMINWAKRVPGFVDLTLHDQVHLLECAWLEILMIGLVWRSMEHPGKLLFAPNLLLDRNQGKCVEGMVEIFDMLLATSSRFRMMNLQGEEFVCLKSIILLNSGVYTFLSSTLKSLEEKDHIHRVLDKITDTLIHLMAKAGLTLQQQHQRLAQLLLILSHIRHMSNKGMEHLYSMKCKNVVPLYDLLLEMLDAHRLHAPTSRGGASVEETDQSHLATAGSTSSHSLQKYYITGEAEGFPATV
Procedure, shortened: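 Estradiol at 0.1 nM (final) stimulates the endogenous ER-alpha of VM7Luc4E2 cells carrying an ERE-driven luciferase; compounds are co-incubated 22 h at 37C and luciferase output quantified by luminescence.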

[5] = qHTS assay to identify small molecule HDAC inhibitors (AID 1259364);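 further: wild-type HCT-116 cells with endogenous class I/II HDAC activity; top concentration of the series differs between compounds; nearly all actives have a fitted effect of over 45% in size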
Procedure, shortened: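 Read-out: luminescence of HDAC-Glo I/II reagent, 30 min RT, reflecting class I/II deacetylase activity in whole HCT-116 cells pre-exposed 2 h to DMSO-dissolved compounds.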

[6] = qHTS assay to identify small molecule HDAC inhibitors - cell viability counter screen (AID 1259365); further: series mostly up to about 92 µM; nearly all actives have a fitted effect of over 50% in size
Procedure, shortened: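 HCT-116 (wild type), 1,500 cells/well, overnight 37C/5% CO2; compound in DMSO 2hr; CellTiter-Glo 30min RT; luminescence read.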

[7] = qHTS assay to identify small molecule agonists of the sonic hedgehog signaling (Shh) pathway - cell viability counter screen (AID 1259366); further: nearly all actives have a fitted effect of over 50% in size; further: potency means the concentration at half of the fitted maximal effect
Procedure, shortened: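 CellTiter-Fluor fluorescence read-out, 1 hr at 37C, added after 23hr compound exposure. Cells: 3T3 Gli1-Luc, an NIH/3T3 clone with stably integrated Gli1-Luc reporter, plated 4hr before compound.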

[8] = qHTS assay to identify small molecule antagonists of the sonic hedgehog signaling (Shh) pathway - cell viability counter screen (AID 1259367); further: nearly all actives have a fitted effect of over 55% in size; further: potency means the concentration at half of the fitted maximal effect
Procedure, shortened: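 Using CellTiter-Fluor, viability of Gli1-Luc reporter 3T3 cells is read by fluorescence in the wells used for the Shh luciferase assay. Treatment lasts 23 hr with conditioned medium, then reagent 1 hr at 37C.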

[9] = qHTS assay to identify small molecule phospholipidosis (PLD) inducers (AID 1259344; active means well fitted curve in the direction sought with a large enough effect; an effect the other way counts as inactive or inconclusive)
Procedure, shortened: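 Fluorescent phospholipid staining (LipidTOX Red) measured by automated microscopy in fixed HepG2 cells after 24 h treatment; nuclei counterstained with Hoechst 33342; amiodarone as reference inducer.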
On the % scale 0 is the no-effect control and ±100 the full control effect.

CCO[Si](CCC1CCC2OC2C1)(OCC)OCC (centres undefined)
inactive: Potency [1] | outcome [2] | Potency [3] | outcome [4] | Potency [5] | outcome [6] | Potency [7] | Potency [8]

N[C@H](C(=O)O)c1ccc(O)cc1
inactive: cytotoxicity increase [1] -9.51% [at 15.8 µM] | activity change, negative = cytotoxicity [2] 8.37% [at 19 µM] | viability change, negative = cytotoxic [3] 0.442% [at 19 µM] | activity change, negative = inhibition [4] 12.1% [at 19 µM] | Potency [9] | activity change, negative = inhibition [5] -0.75% [at 19 µM] | activity change, negative = cytotoxicity [6] -1.63% [at 19 µM] | viability change, negative = cytotoxic [7] -2.17% [at 19 µM] | Potency [8]

CC(C)c1cc2c(cc1S(=O)(=O)O)[C@@]1(C)CCC[C@@](C)(C(=O)O)[C@@H]1CC2
inactive: Potency [1] | outcome [2] | Potency [3] | outcome [4] | Potency [9] | Potency [5] | outcome [6] | Potency [7] | Potency [8]

CCc1nccnc1CC
inactive: cytotoxicity increase [1] 4% [at 15.8 µM] | activity change, negative = cytotoxicity [2] -0.0848% [at 19 µM] | viability change, negative = cytotoxic [3] 6.4% [at 19 µM] | activity change, negative = inhibition [4] 2.66% [at 19 µM] | activity change, negative = inhibition [5] 0.718% [at 19 µM] | activity change, negative = cytotoxicity [6] 0.191% [at 19 µM] | viability change, negative = cytotoxic [7] 3.6% [at 19 µM] | Potency [8]

CCCc1cc(C(N)=S)ccn1
inactive: Potency [1] | outcome [2] | Potency [3] | outcome [4] | Potency [9] | Potency [5] | outcome [6] | Potency [7] | Potency [8]

CCO/C([O-])=N/c1c[n+](N2CCOCC2)no1
inactive: Potency [1] | outcome [2] | Potency [3] | outcome [4] | Potency [9] | Potency [5] | outcome [6] | Potency [7] | Potency [8]

NCCCNCCSP(=O)(O)O
inactive: cytotoxicity increase [1] 0.329% [at 6.97 µM] | activity change, negative = cytotoxicity [2] -0.971% [at 8.39 µM] | viability change, negative = cytotoxic [3] 0.214% [at 8.39 µM] | activity change, negative = inhibition [4] 3.05% [at 8.39 µM] | Potency [9] | activity change, negative = inhibition [5] -1.97% [at 8.39 µM] | activity change, negative = cytotoxicity [6] 0.673% [at 8.39 µM] | viability change, negative = cytotoxic [7] -2.35% [at 8.39 µM] | viability change, negative = cytotoxic [8] 5.98% [at 8.39 µM]

O=C1CCCCCCCCCCCN1
inactive: Potency [1] | outcome [2] | Potency [3] | outcome [4] | Potency [5] | outcome [6] | Potency [7] | Potency [8]

O=C1OC(=O)C2CCCCC12 (centres undefined)
inactive: Potency [1] | outcome [2] | Potency [3] | outcome [4] | Potency [5] | outcome [6] | Potency [7] | Potency [8]

CC1=CC(C)C(C=O)CC1 (centres undefined)
inactive: Potency [1] | outcome [2] | Potency [3] | outcome [4] | Potency [5] | outcome [6] | Potency [7] | Potency [8]

CCC(=O)OC(C)c1ccccc1 (centres undefined)
inactive: Potency [1] | outcome [2] | Potency [3] | outcome [4] | Potency [5] | outcome [6] | Potency [7] | Potency [8]

CCS(=O)(=O)c1ccc(OC)c(C(=O)OC)c1
inactive: Potency [1] | outcome [2] | Potency [3] | outcome [4] | Potency [5] | outcome [6] | Potency [7] | Potency [8]

C[C@H](NC(CCc1ccccc1)C(=O)O)C(=O)N1CCC[C@H]1C(=O)O (some centres undefined)
inactive: Potency [1] | outcome [2] | Potency [3] | outcome [4] | Potency [9] | Potency [5] | outcome [6] | Potency [7] | Potency [8]

Cc1ccc(=O)n(-c2ccccc2)c1
inactive: Potency [1] | outcome [2] | Potency [3] | outcome [4] | Potency [9] | Potency [5] | outcome [6] | Potency [7] | Potency [8]

C=C1CC[C@H]2C[C@@H]1C2(C)C
inactive: Potency [1] | outcome [2] | Potency [3] | outcome [4] | Potency [5] | outcome [6] | Potency [7] | Potency [8]

C[C@@H]1CCN(C(=O)[C@H](CCCN=C(N)N)NS(=O)(=O)c2cccc3c2NC[C@H](C)C3)[C@@H](C(=O)O)C1
inactive: Potency [1] | outcome [2] | Potency [3] | outcome [4] | Potency [9] | outcome [6] | Potency [7] | Potency [8]

CC(=O)c1ccccc1O
inactive: Potency [1] | outcome [2] | Potency [3] | outcome [4] | Potency [5] | outcome [6] | Potency [7] | Potency [8]

CCOC(=O)[C@H](CCc1ccccc1)N[C@@H](C)C(=O)N1[C@H](C(=O)O)C[C@@H]2CCC[C@@H]21
inactive: Potency [1] | outcome [2] | Potency [3] | outcome [4] | Potency [9] | Potency [5] | outcome [6] | Potency [7] | Potency [8]

CCOC(=O)CCC(C)=O
inactive: Potency [1] | outcome [2] | Potency [3] | outcome [4] | Potency [5] | outcome [6] | Potency [7] | Potency [8]

CN1C(=O)N(C)C(O)C1O (centres undefined)
inactive: Potency [1] | outcome [2] | Potency [3] | outcome [4] | Potency [5] | outcome [6] | Potency [7] | Potency [8]

COC(=O)C1=C(C)NC(C)=C(C(=O)OC)C1c1ccccc1[N+](=O)[O-]
30.7 µM (active) and inactive: Potency [8]
inactive: Potency [1] | outcome [2] | Potency [3] | outcome [4] | Potency [9] | Potency [5] | outcome [6]
active: Potency [7] 27.3 µM

CC(C)(C)NCCNC(C)(C)C
inactive: Potency [1] | outcome [2] | Potency [3] | outcome [4] | Potency [5] | outcome [6] | Potency [7] | Potency [8]

O=C1CCCN1C1CCCCC1
inactive: Potency [1] | outcome [2] | Potency [3] | outcome [4] | Potency [5] | outcome [6] | Potency [7] | Potency [8]

CCCN1CCCC[C@H]1C(=O)Nc1c(C)cccc1C
inactive: Potency [1] | outcome [2] | Potency [3] | Potency [9] | Potency [5] | outcome [6] | Potency [7] | Potency [8]

Cc1[nH]c(=O)c(C#N)cc1-c1ccc2nccn2c1
inactive: Potency [1] | outcome [2] | Potency [3] | Potency [9] | Potency [5] | outcome [6] | Potency [7] | Potency [8]
